# Test results reported in PubChem BioAssay (NCATS).
# Records with an inconclusive call do not appear. A call without a number means that no potency is given here. Activity calls are given as the source filed them. Unless noted, the call rests on the fitted dose curve; in most records, active means well fitted curve in the direction sought with a large enough effect in the repeat runs; inconclusive means weak or mixed curves; inactive means no such curve, though single readings can be large; an effect the other way counts as inactive or inconclusive.
# Experiments:
# [1] = target: Cytochrome P450 2D6 (Homo sapiens) (UniProt P10635); experiment: Cytochrome P450 family 2 subfamily D member 6 (CYP2D6) small molecule antagonists: luciferase biochemical (cell-free) qHTS assay (AID 1645840); further: nearly all actives have a fitted effect of over 55% in size; further: potency means the concentration at half of the fitted maximal effect
# Method in brief: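 P450-Glo luminescent screen: recombinant CYP2D6 enzyme–proluciferin substrate mix preincubated with compound 10 min at room temperature, then NADPH regeneration added for 1 h at room temperature. Detection reagent added for 20 min; luciferin light read as relative luminescence units.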
# [2] = Confirmation and Secondary Assay for Modulators of Hemoglobin Beta Chain Splicing at IVS2 705 locus (AID 930; active means well fitted curve in the direction sought with a large enough effect; an effect the other way counts as inactive or inconclusive;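 further: HeLa cells stably expressing the EGFP-705 splicing reporter; GFP fluorescence per well restored by corrected splicing of the IVS2-705 intron in EGFP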)
# Method in brief: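 First, HeLa EGFP-705 cells are seeded at 500/well in Optimem with 2% FCS and left overnight. Next, compound or DMSO is added for 2 days. Finally wells are laser-scanned and total peak GFP intensity scored.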
# [3] = qHTS Assay for Lipid Storage Modulators (AID 1519; calls by dose curve); details: Drosophila S3 cells, BODIPY lipid droplet/cell ratio, laser cytometry, cells loaded with oleic acid; for activity change, negative = inhibition: at 57.5 µM (top of the series)
# Method in brief: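 Cells seeded at 5,000 per well were treated with compounds over a concentration series and loaded with oleic acid (400 uM, as added). Lipid droplet fluorescence (488 nm excitation, 500-530 nm channel) was read by laser-scanning cytometry and normalized to 20 uM Triacsin C.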
# [4] = Confirmation and Secondary Assay for Modulators of Hemoglobin Beta Chain Splicing at IVS2 654 locus (AID 910; active means well fitted curve in the direction sought with a large enough effect; an effect the other way counts as inactive or inconclusive;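 further: HeLa cells stably carrying EGFP split by mutant beta-globin IVS2-654 intron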)
# Method in brief: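 HeLa cells stably expressing EGFP interrupted by β-globin IVS2-654 intron, seeded overnight in Opti-MEM/2% FCS, then treated 2 days at 37 °C. Restored splicing read as total peak GFP intensity per well by laser scanning cytometry (488 nm excitation, 500–520 nm emission); 500 nM antisense PNA as control.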
# [5] = target: Cytochrome P450 3A4 (Homo sapiens) (UniProt P08684); experiment: qHTS Assay for Activators of Cytochrome P450 3A4 (AID 885; active means well fitted curve in the direction sought with a large enough effect; an effect the other way counts as inactive or inconclusive; further: nearly all actives have a fitted effect of over 65% in size)
# Method in brief: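 Quantitative HTS format: compounds preincubated with 20nM human CYP3A4 and Luciferin-PPXE substrate at KM, reaction started by NADPH regeneration, stopped after 60 min, luciferase luminescence read 20 min later.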
# [6] = target: ATP-dependent 6-phosphofructokinase (Trypanosoma brucei brucei) (UniProt O15648); experiment: qHTS Assay to Find Inhibitors of T. brucei phosphofructokinase: hit validation (AID 492961; active means well fitted curve in the direction sought with a large enough effect; an effect the other way counts as inactive or inconclusive)
# Method in brief: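 Luminescence from ADP-Glo reports ADP generated as T. brucei PFK (1.25 nM) phosphorylates 0.5 mM fructose-6-phosphate using 0.1 mM ATP. Reactions ran 45 min at room temperature, pH 8.0.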
# [7] = target: Ubiquitin carboxyl-terminal hydrolase 1 (Homo sapiens) (UniProt O94782); experiment: Inhibitors of USP1/UAF1: Pilot qHTS (AID 504865; active means well fitted curve in the direction sought with a large enough effect; an effect the other way counts as inactive or inconclusive;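 further: rhodamine fluorescence freed from ubiquitin-rhodamine substrate followed over time; top concentration of the series differs between compounds; nearly all actives have a fitted effect of over 35% in size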)
# Method in brief: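 Enzyme-free wells gave the negative control, while test wells held 1nM USP1/UAF1 preincubated with compound for 15 min at room temperature. Ub-Rho at 150nM final started the reaction, and fluorescence at 480/540 nm was recorded kinetically.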
# [8] = target: Luciferin 4-monooxygenase (Photinus pyralis) (UniProt P08659); experiment: Biochemical firefly luciferase enzyme assay for NPC (AID 624030; active means well fitted curve in the direction sought with a large enough effect; an effect the other way counts as inactive or inconclusive;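 further: purified P. pyralis luciferase at 10 nM with luciferin and ATP substrate; nearly all actives have a fitted effect of over 70% in size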)
# Method in brief: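 Purified P. pyralis luciferase at 10 nM in 50 mM Tris Acetate (final), luminescence read within 5 minutes of enzyme addition to compounds. Activity normalised to PTC124 versus DMSO; concentration-response curves classed by r2, magnitude and activity.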
# [9] = S16 Schwann cell viability assay (CellTiter-Glo assay) (AID 624031; active means well fitted curve in the direction sought with a large enough effect; an effect the other way counts as inactive or inconclusive;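 further: native untransfected S16 rat Schwann cells; nearly all actives have a fitted effect of over 70% in size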)
# Method in brief: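 Counter-screen for cytotoxicity: parental S16 rat Schwann cells lacking the PMP22 reporters, treated 24 h with compound, viability from cellular ATP by CellTiter-Glo luminescence, normalized to DMSO (0%) and no-cell wells.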
# [10] = S16 Schwann cell PMP22 intronic element firefly luciferase assay (AID 624032; active means well fitted curve in the direction sought with a large enough effect; an effect the other way counts as inactive or inconclusive; further: nearly all actives have a fitted effect of over 30% in size)
# Method in brief: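 Rat S16 Schwann cells stably carrying firefly luciferase driven by a PMP22 intronic element, in 10% FBS, treated 24 h at 37 C. ONE-Glo luminescence normalized to PTC124 control and DMSO (0%); curves classed by r2, magnitude and activity.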
# [11] = S16 Schwann cell PMP22 intronic element beta-lactamase assay (AID 624044; calls by dose curve; further: nearly all actives have a fitted effect of over 15% in size)
# Method in brief: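 Rat S16 Schwann cells with beta-Lac driven by a PMP22 intronic element, compound-treated 24 h at 37 °C. LiveBLAzer FRET B/G read: 460 nm normalized to potassium clavulanate vs DMSO; 535 nm FRET as viability; concentration-effect curves classified.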
# CP238 = experiment: qHTS profiling for inhibitors of Plasmodium falciparum proliferation (AID 504749; active means well fitted curve in the direction sought with a large enough effect; an effect the other way counts as inactive or inconclusive; further: nearly all actives have a fitted effect of over 60% in size); details: P. falciparum in erythrocytes, SYBR Green DNA, 72 h; series mostly up to 12.8 µM
# Method in brief: (§1)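 P. falciparum-infected erythrocytes (0.3% parasitemia, 2.5% hematocrit) incubated with compound 72 h at 37 C, 5% CO2. Parasite DNA detected by SYBR Green after lysis, overnight at room temperature; normalised to 0.29 uM artemisinin and DMSO.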
# CP286 = experiment: as above; details: P. falciparum in erythrocytes, SYBR Green DNA, 72 h; series mostly up to 12.8 µM
# Method in brief: as §1
# [12] = target: Cytochrome P450 2C9 (Homo sapiens) (UniProt P11712); experiment: Cytochrome P450 family 2 subfamily C member 9 (CYP2C9) small molecule antagonists: luciferase biochemical (cell-free) qHTS assay (AID 1645842); further: nearly all actives have a fitted effect of over 55% in size; further: potency means the concentration at half of the fitted maximal effect
# Method in brief: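 Luminescence, after 20 min with luciferin detection reagent, reflected CYP2C9 turnover during a 1 h NADPH-driven reaction at 37C. Enzyme-substrate mix contained 0.4% bovine serum albumin and was preincubated with compound 10 min at room temperature.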
# [13] = measured here: cell count channel max response
# [14] = measured here: lipid channel max response
# Cytochrome P450 2D6 (Homo sapiens), sequence (P10635 whole entry, looked up): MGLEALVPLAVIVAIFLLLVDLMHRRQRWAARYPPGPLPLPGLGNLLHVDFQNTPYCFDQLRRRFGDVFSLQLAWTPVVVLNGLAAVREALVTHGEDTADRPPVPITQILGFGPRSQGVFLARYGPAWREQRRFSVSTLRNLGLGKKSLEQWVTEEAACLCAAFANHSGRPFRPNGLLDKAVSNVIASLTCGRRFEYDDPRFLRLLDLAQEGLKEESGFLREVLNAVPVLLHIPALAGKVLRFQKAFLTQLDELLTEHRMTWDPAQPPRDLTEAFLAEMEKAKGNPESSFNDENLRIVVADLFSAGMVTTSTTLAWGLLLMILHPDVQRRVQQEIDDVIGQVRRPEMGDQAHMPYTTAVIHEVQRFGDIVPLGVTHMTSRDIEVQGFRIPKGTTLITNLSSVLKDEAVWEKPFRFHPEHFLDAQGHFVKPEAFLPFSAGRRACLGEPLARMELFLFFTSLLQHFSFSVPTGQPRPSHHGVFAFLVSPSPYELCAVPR
# Cytochrome P450 2C9 (Homo sapiens), sequence (P11712 whole entry, looked up): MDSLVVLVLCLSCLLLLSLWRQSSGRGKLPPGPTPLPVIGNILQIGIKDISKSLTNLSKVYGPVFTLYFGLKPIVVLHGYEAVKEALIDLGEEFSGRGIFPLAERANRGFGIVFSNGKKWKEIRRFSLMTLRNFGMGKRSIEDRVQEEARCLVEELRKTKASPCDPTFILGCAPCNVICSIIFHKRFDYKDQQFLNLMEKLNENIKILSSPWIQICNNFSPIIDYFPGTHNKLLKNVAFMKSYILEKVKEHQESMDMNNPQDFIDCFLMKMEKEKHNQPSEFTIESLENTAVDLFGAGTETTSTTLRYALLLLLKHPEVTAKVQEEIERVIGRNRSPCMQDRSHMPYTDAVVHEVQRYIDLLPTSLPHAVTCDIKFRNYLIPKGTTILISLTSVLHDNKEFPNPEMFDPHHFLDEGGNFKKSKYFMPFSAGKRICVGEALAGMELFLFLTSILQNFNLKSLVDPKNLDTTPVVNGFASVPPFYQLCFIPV
# Cytochrome P450 3A4 (Homo sapiens), sequence (P08684 whole entry, looked up): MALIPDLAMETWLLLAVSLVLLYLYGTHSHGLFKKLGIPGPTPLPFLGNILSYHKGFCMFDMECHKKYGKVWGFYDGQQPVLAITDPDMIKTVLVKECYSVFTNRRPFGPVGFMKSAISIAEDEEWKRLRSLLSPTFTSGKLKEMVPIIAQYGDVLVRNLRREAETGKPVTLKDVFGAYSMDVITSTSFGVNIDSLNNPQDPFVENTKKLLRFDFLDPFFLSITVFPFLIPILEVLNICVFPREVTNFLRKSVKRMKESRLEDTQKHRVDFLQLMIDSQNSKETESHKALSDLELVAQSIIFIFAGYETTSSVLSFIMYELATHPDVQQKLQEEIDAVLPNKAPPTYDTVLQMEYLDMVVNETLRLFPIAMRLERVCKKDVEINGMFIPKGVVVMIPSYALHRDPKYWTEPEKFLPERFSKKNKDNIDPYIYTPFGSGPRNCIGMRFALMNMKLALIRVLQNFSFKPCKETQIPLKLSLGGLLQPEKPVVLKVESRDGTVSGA
# ATP-dependent 6-phosphofructokinase (Trypanosoma brucei brucei), sequence (O15648 whole entry, looked up): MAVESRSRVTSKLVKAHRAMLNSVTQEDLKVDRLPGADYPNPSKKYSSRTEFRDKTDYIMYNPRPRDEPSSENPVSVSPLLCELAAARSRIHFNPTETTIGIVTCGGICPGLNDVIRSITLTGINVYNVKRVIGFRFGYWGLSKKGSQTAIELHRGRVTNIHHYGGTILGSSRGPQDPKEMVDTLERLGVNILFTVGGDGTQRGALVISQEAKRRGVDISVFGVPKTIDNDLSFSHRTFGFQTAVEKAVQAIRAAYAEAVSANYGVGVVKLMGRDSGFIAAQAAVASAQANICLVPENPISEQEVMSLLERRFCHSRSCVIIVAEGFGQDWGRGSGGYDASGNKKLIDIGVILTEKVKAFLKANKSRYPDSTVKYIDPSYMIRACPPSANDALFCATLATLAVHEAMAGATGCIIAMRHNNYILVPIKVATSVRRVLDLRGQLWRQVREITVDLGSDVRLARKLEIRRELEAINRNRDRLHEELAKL
# Ubiquitin carboxyl-terminal hydrolase 1 (Homo sapiens), sequence (O94782 whole entry, looked up): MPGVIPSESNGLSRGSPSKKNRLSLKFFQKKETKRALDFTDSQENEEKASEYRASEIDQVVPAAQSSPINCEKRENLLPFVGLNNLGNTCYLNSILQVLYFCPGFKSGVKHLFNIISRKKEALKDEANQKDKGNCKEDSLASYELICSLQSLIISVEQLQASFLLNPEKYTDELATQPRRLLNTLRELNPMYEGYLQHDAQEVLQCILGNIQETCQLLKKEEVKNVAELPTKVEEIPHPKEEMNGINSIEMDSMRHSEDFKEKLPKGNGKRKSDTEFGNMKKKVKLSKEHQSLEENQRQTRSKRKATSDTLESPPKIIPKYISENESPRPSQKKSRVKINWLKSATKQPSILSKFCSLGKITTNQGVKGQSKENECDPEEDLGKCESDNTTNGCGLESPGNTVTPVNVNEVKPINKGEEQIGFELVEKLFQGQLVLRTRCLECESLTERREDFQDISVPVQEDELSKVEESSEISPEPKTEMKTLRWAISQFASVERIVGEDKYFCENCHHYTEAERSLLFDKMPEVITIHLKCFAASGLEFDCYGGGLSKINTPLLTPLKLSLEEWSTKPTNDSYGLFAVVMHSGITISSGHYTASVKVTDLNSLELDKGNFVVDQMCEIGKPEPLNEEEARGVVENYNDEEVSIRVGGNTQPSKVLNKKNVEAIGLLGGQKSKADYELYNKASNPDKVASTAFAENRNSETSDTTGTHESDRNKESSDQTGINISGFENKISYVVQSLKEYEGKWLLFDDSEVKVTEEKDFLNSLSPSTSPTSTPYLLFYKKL
# Luciferin 4-monooxygenase (Photinus pyralis), sequence (P08659 whole entry, looked up): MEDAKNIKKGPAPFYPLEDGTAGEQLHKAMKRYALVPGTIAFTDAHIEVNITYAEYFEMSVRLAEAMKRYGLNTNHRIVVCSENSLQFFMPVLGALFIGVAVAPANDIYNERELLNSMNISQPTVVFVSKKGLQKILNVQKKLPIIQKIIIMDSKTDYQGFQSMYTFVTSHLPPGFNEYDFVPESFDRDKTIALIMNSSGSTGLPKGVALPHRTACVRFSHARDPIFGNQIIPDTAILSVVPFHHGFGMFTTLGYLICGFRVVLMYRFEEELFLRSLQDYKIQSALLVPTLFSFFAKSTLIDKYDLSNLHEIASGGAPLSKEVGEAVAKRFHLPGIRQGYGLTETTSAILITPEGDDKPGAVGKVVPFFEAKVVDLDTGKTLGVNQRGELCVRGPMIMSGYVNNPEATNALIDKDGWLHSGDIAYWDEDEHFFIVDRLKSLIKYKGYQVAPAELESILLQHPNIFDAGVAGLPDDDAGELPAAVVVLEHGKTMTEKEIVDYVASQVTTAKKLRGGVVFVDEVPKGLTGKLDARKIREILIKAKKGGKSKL
smiles,measurement,setting,value
COc1cccc(Cn2c(SCC(=O)N3CCN(c4ccc(F)cc4)CC3)nc3ccccc32)c1,Potency,[1],10.7 µM (active)
COC(=O)[C@H]1C(OC)[C@@H](OC(=O)c2cc(OC)c(OC)c(OC)c2)C[C@@H]2CN3CCc4c([nH]c5cc(OC)ccc45)[C@H]3C[C@H]21 (stereo partly drawn),Potency,[2],inactive
same,"activity change, negative = inhibition",[3],8.9% (inactive)
same,max response,[3]; [13],4.56%
same,max response,[3]; [14],13.7%
CC(=O)OCC1=C(C(=O)O)N2C(=O)C(NC(=O)Cc3cccs3)C2SC1 (stereo not drawn),Potency,[4],inactive
same,Potency,[2],inactive
same,"activity change, negative = inhibition",[3],9.08% (inactive)
same,max response,[3]; [13],8.85%
same,max response,[3]; [14],22%
Cc1[nH]n2c(=O)cc(-c3ccc(Cl)cc3)nc2c1-c1ccccc1,Potency,[1],inactive
O=C(O)CN(CC(=O)O)Cc1cc2c(-c3ccccc3C(=O)O)c3cc(CN(CC(=O)O)CC(=O)O)c(=O)cc-3oc2cc1O,Potency,[5],inactive
same,Potency,[4],inactive
same,Potency,[2],inactive
same,outcome,[6],inactive
same,Potency,[7],inactive
same,Potency,[8],inactive
same,outcome,[9],inactive
same,Potency,[10],inactive
same,Potency,[11],inactive
same,Potency,CP238,inactive
same,Potency,CP286,inactive
Cc1ccccc1-n1c(SCc2ccc(Cl)cc2)nc2[nH]ncc2c1=O,Potency,[1],21.3 µM (active)
same,Potency,[12],2.39 µM (active)
Cc1ccc2nc(-c3ccccn3)c(Nc3ccccc3C)n2c1,Potency,[1],21.3 µM (active)
same,Potency,[12],1.9 µM (active)
Cc1ccc(-n2c(SCc3ccccc3C)nc3[nH]ncc3c2=O)cc1C,Potency,[1],12 µM (active)
same,Potency,[12],21.3 µM (active)
CCOC(=O)c1cnc2ccc(OC)cc2c1NCCc1ccc(OC)c(OC)c1,Potency,[1],2.39 µM (active)
same,Potency,[12],0.849 µM (active)
COc1ccc(NC(=O)C2CCCN(c3nnc(C)c4c(C)n(-c5ccccc5)nc34)C2)cc1Cl (stereo not drawn),Potency,[1],16.9 µM (active)
same,Potency,[12],5.35 µM (active)
COc1cc(C(c2c(C)[nH][nH]c2=O)c2c(C)[nH][nH]c2=O)ccc1OC(=O)c1cccc(C)c1,Potency,[1],inactive
same,Potency,[12],12 µM (active)
CCOC(=O)c1ccc(NC(=O)c2cc(=O)c3ccc(C)c(C)c3o2)cc1,Potency,[1],inactive
same,Potency,[12],inactive
Cc1ccc(S(=O)(=O)NC2CCC(C(C)(C)C)CC2)cc1 (stereo not drawn),Potency,[1],inactive
same,Potency,[12],2.68 µM (active)
